# Inconclusive results are not listed. Calls of active or inactive are those of the source.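 The calls were made as follows, unless noted: active = viability at or under a set limit in both replicates, limit being median viability minus 3 SD (cut at about 48% in these data, passing the limit was not always enough); inconclusive = at or under the limit in just one replicate; inactive = at or above the limit in both replicates.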
# What was measured:
# [1] = reducers of endogenous Her2 protein level, primary screen, SKBR3 breast tumor cells, AlphaScreen, ATP viability (AID 461;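 active = Her2 level under about 52% in both replicate screens, with viability over 70% of control, limit read from the data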;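 as to Her2 level: lower value means less Her2 protein in the cells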;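 as to viability: percent of carrier control wells set as 100% viability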); conditions: 18-24 h, measured here: SKBR3 viability, ATP luminescence, at 10 µM
# [2] = molecular target: Receptor tyrosine-protein kinase erbB-2 (Homo sapiens) (UniProt P04626); test: as above; conditions: 18-24 h, at 10 µM, stronger effect = lower value
# Receptor tyrosine-protein kinase erbB-2 (Homo sapiens), sequence (P04626 whole entry, looked up): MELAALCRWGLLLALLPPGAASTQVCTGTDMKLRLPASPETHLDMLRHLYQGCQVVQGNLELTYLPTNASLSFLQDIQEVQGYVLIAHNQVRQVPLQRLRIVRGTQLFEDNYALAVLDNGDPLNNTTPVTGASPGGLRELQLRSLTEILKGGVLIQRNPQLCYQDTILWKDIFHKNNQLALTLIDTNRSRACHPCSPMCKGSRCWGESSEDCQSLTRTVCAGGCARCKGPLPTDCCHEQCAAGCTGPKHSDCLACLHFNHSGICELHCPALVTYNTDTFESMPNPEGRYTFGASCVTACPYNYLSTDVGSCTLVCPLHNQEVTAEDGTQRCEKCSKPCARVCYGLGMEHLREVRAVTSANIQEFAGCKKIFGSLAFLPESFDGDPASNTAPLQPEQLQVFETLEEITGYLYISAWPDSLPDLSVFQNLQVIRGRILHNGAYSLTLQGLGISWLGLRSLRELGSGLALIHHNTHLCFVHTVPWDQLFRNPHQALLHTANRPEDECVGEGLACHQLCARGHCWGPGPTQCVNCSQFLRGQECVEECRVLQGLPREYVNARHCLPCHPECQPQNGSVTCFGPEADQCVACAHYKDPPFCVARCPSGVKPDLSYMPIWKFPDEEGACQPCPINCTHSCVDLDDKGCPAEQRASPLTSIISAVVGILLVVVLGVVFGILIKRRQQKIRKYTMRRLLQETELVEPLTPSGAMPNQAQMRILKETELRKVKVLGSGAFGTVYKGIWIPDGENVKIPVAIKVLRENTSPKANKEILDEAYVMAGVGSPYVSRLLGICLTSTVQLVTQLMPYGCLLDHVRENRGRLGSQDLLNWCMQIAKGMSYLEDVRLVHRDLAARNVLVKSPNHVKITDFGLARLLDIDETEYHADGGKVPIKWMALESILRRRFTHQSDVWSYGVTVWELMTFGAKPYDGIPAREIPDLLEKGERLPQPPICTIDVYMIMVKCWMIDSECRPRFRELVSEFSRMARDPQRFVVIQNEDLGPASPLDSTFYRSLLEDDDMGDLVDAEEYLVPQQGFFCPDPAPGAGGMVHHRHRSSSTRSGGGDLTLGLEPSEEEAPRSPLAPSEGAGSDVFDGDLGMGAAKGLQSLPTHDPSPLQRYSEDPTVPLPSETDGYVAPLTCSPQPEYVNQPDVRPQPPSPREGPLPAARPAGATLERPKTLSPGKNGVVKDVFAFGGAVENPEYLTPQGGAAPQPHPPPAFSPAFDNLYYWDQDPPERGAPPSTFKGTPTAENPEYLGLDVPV
# [3] = SK-BR-3 cell growth inhibitors, pilot screen, 24 h, human (AID 572;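 active = viability at or below 10% of carrier control in both of two separate runs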;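 also: compound exposure lasted between 18 and 24 h rather than exactly 24 h; 100% = carrier-treated control wells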); conditions: SK-BR-3 viability, CellTiter-Glo luminescence, at 10 µM, stronger effect = lower value
# [4] = HUVEC growth inhibition – cell-based, human, primary screen (AID 575;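 active = viability at or below 30% in both replicate assays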;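 also: 100% = median of untreated cell wells with 0.1% DMSO on each plate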); conditions: HUVEC proliferation, CellTiter-Glo luminescence, 72 h; at 10 µM; stronger effect = lower value
# [5] = growth inhibitors of H69AR lung tumor, primary screen, human, duplicate replicates (AID 580); conditions: H69AR lung tumor cells viability, ATP luminescence, 72 h; at 10 µM; stronger effect = lower value;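 also: 100% = mean luminescence of untreated wells and 0% = no signal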
# [6] = reversal of MRP1-mediated doxorubicin resistance, pilot screen, H69AR cells, doxorubicin co-treatment (AID 601;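 active = viability loss from added drug above about 55%, and viability with drug at most 40%, in both replicates, limit read from the data, passing the limit was not always enough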); conditions: CellTiter-Glo, 72 h, at 10 µM; for differential viability (reversal): stronger effect = higher value
# [7] = 384-well plate pilot, post-Golgi transport modulator project, inhibition of yeast transport mutant growth (AID 636; in the data active = inhibition above about 31%); conditions: absorbance 615 nm, about 18 h, stronger effect = higher value
# [8] = growth suppression of yeast trafficking mutant, preliminary HTS, modulators of trafficking downstream of Golgi apparatus project, 1536-format plate, OD 615 nm (AID 637; in the data active = inhibition above about 30%); conditions: yeast transport mutant growth, absorbance 615 nm, 18 h; stronger effect = higher value
# [9] = OD615 S. cerevisiae growth inhibition, permissive medium, pilot counter-assay, permissive growth control for S. cerevisiae lifespan shortening project (AID 705;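 active = growth inhibition above 25% in both replicates, a cutoff set 3 SD above the mean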); conditions: OD615, 24 h, at 10 µM, stronger effect = higher value
# [10] = Restrictive medium S. cerevisiae growth inhibition, OD615, pilot screen of yeast lifespan reduction project, restrictive growth control (AID 706;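 active = growth inhibition above a set limit, 3 SD over mean compound inhibition, in both replicates, cut at about 43% in these data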;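 also: modified DeaD lifespan yeast strain shifted to restrictive glucose medium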); conditions: OD615, 48 h, at 10 µM, stronger effect = higher value
# [11] = viability gain of MRP-1-high H69AR cells under doxorubicin, pilot screen, MRP-1 activator project, CellTiter-Glo, duplicate (AID 807;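 active = viability increase at or above a cutoff of the median across tested compounds plus 3 SD, cut at about 8.5% in these data, passing the limit was not always enough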;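 also: compound pretreatment 18-22 h then 72 h combined with doxorubicin; 0% = doxorubicin alone and 100% = vehicle without doxorubicin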); conditions: H69AR viability with doxorubicin, CellTiter-Glo luminescence; at 10 µM; stronger effect = higher value
# [12] = growth suppression of beta-catenin knockout HCT116, pilot screen, human colon tumor cells (AID 823;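 active = cell viability at or below a set limit in both duplicate runs, the limit being the all-compound median minus 4 SD, cut at about 23% in these data, passing the limit was not always enough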;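 also: 0% = wells killed by 20 µM Hyamine and 100% = untreated DMSO cell wells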); conditions: CellTiter-Glo, 60 h, at 10 µM, stronger effect = lower value
# [13] = growth suppression of PTEN-deleted HCT116, pilot screen, cell-based, HCT116 clonal line, CellTiter-Glo (AID 824;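 active = viability at or below 27.92% in each of two runs, the all-compound median minus 4 SD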;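 also: 0% = 20 µM Hyamine control and 100% = vehicle cell control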); conditions: 60 h, at 10 µM, stronger effect = lower value
# [14] = inhibitors of the yeast RAM network, pilot screen, dse1pr::URA3 reporter, 5-FOA selection (AID 869;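 active = inhibition over a set limit, the all-compound mean plus 3 SD, in both replicate runs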;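 also: 0% = DMSO wells with no growth and 100% = 10 µM 1-NA-PP1 with full growth; RAM network block rescues cells from 5-FOA so hits raise OD615 growth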); conditions: S. cerevisiae dse1pr::URA3 5-FOA growth, OD615, 2 d; at 10 µM; stronger effect = higher value; strain carries analog-sensitive mutant Cbk1 kinase
# [15] = RAM signaling pathway blockade in yeast – S. cerevisiae, Pdr1DBD-CYC8 efflux-inhibited sensitized strain, primary screen (AID 1298;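 active = RAM network inhibition above 8.4% in each of two replicates, 3 SD over the compound average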;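 also: 0% = DMSO untreated cells without growth and 100% = 10 µM 1-NA-PP1 full growth; higher means more yeast growth rescued from 5-FOA killing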); conditions: S. cerevisiae cbk1-as DSE1-URA3 strain, 5-FOA growth OD615, 2 d; at 50 µM; stronger effect = higher value
# [16] = H69AR cells + 2 uM doxorubicin, measured here: viability with 2 uM doxorubicin, stronger effect = lower value
# [17] = H69AR cells, compound alone cytotoxicity
Compound,viability [1] [%],Her2 level [2],viability [3],viability [4],viability [5],differential viability (reversal) ([6]; H69AR cells + 2 uM doxorubicin),"viability [6, 16] [%]","viability [6, 17] [%]",inhibition [7],inhibition [8],growth inhibition [9],growth inhibition [10],viability increase [11],viability [12],viability [13],inhibition [14],RAM network inhibition [15]
COc1ccc(C(NC(=O)c2ccco2)c2ccc(OC)c(OC)c2)cc1 (stereo not given),93,84% (inactive),93% (inactive),89.2% (inactive),96.2% (inactive),15.1% (inactive),81.1,96.2,-8.11% (inactive),-3.17% (inactive),-14.2% (inactive),-19.3% (inactive),-4.05% (inactive),98.2% (inactive),96.4% (inactive),1.3% (inactive),2.41% (inactive)
Cc1nn(C(=O)c2ccoc2C)c(N)c1-c1ccccc1,101,88.5% (inactive),101% (inactive),85.9% (inactive),92.1% (inactive),12.6% (inactive),79.5,92.1,-6.27% (inactive),-2.33% (inactive),13% (inactive),10.9% (inactive),2.64% (inactive),78.8% (inactive),84.3% (inactive),1.68% (inactive),7.07% (inactive)
O=C(Cn1c(=O)[nH]c2ccsc2c1=O)NC1CCCCCC1,110,97% (inactive),110% (inactive),111% (inactive),94.3% (inactive),-2.65% (inactive),97,94.3,-7.16% (inactive),2.17% (inactive),-6.35% (inactive),-17.4% (inactive),1.49% (inactive),106% (inactive),99.2% (inactive),0.875% (inactive),0.72% (inactive)
O=C1c2ccccc2C(=O)N1C/C=C/CN1C(=O)c2ccccc2C1=O,85,91.5% (inactive),85% (inactive),86.5% (inactive),82.8% (inactive),-9.46% (inactive),92.3,82.8,-3.46% (inactive),-0.33% (inactive),2.25% (inactive),-1.58% (inactive),-1.04% (inactive),90.3% (inactive),102% (inactive),3.1% (inactive),4.65% (inactive)
CCOC(=O)c1ccc2ncc(C(=O)OCC)c(NCCN(C)C)c2c1,84,99.5% (inactive),84% (inactive),102% (inactive),91.8% (inactive),10.6% (inactive),81.2,91.8,-0.8% (inactive),1.83% (inactive),-4.69% (inactive),2.56% (inactive),-1.02% (inactive),95.8% (inactive),94.8% (inactive),2.64% (inactive),2.56% (inactive)

# Source: PubChem BioAssay
